Among all 360,000 compounds or so, about 10,000 (2.8%) were called active. Not shown: some 4% with an inconclusive outcome. The call rests on the fitted dose curve; in most records, active means well fitted inhibition curve with a large enough effect; inconclusive means small, poorly fitted or top-dose-only effect; inactive means flat fitted curve, though single readings scatter. This excerpt belongs to a sample that is enriched for actives. More than one record can exist for a structure, and the calls need not agree.
Each molecule was assayed against Serine/threonine-protein kinase PLK1 (Homo sapiens) (UniProt P53350) (assay: qHTS for Inhibitors of PLK1-PDB (polo-like kinase 1 - polo-box domain): Primary Screen). Settings: Plk1 PBD binding of FITC phosphopeptide, fluorescence polarization.
Description: The polo-like kinase 1 (Plk1) is a member of a conserved subfamily of serine / threonine protein kinases that plays a pivotal roles in cell proliferation. It has a C-terminal non-catalytic region called the polo-box domain (PBD) that plays a crucial role in the subcellular localization of the Plk1. […] Furthermore, depletion of the overexpressed Plk1 by RNAi efficiently induces apoptotic cell death in cancer and reduces tumor growth in mouse xenograft models. Thus, targeting Plk1 is an appealing strategy for anti-cancer therapy. Therefore, this project aimed to screen the Molecular Libraries Small Molecule Repository (MLSMR) using a novel approach to find inhibitors that target the Plk1 PBD instead of the conventional N-terminal catalytic domain. This project employed a fluorescence polarization (FP) assay using a FITC-conjugated phospho-9-mer (p-9-mer) peptide and purified human Plk1 PBD protein. The identified small molecule inhibitors of Plk1 PBD can then further be developed into useful tools for biomedical and clinical research that complements or replaces current relevant disease therapy. NIH Chemical Genomics Center [NCGC] NIH Molecular Libraries Probe Centers Network [MLPCN] MLPCN Grant: MH100728 Assay Submitter (PI): Kyung Lee, NCI
Four microliter of 25 nM FITC-p-9-mer + 60 nM Plk1 PBD in buffer solution (final concentrations 25 nM and 60 nM respectively) or 4 uL of 25 nM FITC-p-9-mer (final concentration 25 nM) in buffer will be dispensed into a 1,536 Greiner medium-binding black solid plate. Small molecules at final concentrations of 18 nM to 57 uM and positive control phospho-9-mer (sequence: Ac-PPLHSpTAI-NH2) at final concentrations 26 nM to 57 uM and phospho-13-mer (sequence: Ac-[…]pTAI-NH2) at final concentrations of 1 nM to 2.3 uM will be pin-transferred (23 nL) to the plate via a Kalypsys pin-tool robotics equipped with a 1,536-pin array. The reaction plate will be centrifuged for 1 min at 1000 rpm and incubated at room temperature for 10 min. The FITC fluorescence signals will be read using the PerkinElmer ViewLux plate reader at 480 / 20 nm excitation and 540 / 20 nm S and P polarization emission wavelengths. Reagent bottles will be kept submerged into 4 °C recirculating chiller bath and all liquid lines will be covered with aluminum foil to minimize degradation. Library plates will be screened starting from the lowest to the highest concentrations to minimize compound carryover. Vehicle only plates, with DMSO being pin-transferred instead of compound solutions, will be included regularly throughout the screen to record any systematic shifts in assay signal.
Further: nearly all actives have a fitted effect of over 65% in size.
On the % scale 0 is the no-effect control and ±100 the full control effect; potency means the concentration at half of the fitted maximal effect.
Wherever max response, negative = inhibition is given: series mostly up to about 57 µM.

Sequence of Serine/threonine-protein kinase PLK1 (Homo sapiens) (P53350 whole entry, looked up, the tested form may be a part): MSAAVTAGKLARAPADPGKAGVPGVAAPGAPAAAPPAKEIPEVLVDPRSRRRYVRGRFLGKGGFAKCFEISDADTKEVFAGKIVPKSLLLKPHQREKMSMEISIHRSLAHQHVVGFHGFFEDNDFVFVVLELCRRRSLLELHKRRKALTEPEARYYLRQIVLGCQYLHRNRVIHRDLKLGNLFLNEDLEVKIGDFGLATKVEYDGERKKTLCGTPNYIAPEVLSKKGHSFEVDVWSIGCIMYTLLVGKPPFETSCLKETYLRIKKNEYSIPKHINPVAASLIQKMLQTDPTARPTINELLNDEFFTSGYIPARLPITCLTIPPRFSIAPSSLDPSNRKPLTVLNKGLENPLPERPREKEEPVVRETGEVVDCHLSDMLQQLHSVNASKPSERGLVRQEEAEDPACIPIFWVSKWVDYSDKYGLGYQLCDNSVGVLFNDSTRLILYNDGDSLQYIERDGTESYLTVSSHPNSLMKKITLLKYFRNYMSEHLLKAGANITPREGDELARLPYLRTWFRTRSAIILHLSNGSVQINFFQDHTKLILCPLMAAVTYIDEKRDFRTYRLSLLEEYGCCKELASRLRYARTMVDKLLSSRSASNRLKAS

| SMILES | Potency | max response, negative = inhibition |
| --- | --- | --- |
| Cc1cccc(C)c1-n1nnnc1C(CCc1ccccc1)N1CCN(C/C=C/c2ccccc2)CC1 (stereo not drawn) | – | -10.6% (inactive) |
| CC(C)Cn1cc(-c2cncc3nccn23)cn1 | – | -13.4% (inactive) |
| CCOC(=O)C1=C(C)Nc2sc(C(=O)c3ccc(Br)cc3)c(N)c2C1c1ccc(C(=O)OC)cc1 (stereo not drawn) | – | 3.24% (inactive) |
| Cc1ccc(C=O)c([B-](F)(F)F)c1 | – | -2.89% (inactive) |
| CCN(C(=O)COC(=O)Cc1c(F)cccc1Cl)c1c(N)n(Cc2ccccc2)c(=O)[nH]c1=O | – | 4.8% (inactive) |
| CCc1ccc2c(c1)NC(=O)C2(C)Cc1ccc(OC(F)(F)F)cc1 (stereo not drawn) | – | -1.5% (inactive) |
| CC1=CC(=C(C#N)c2nc3ccccc3s2)C=C(C)N1c1ccc(F)cc1F | 21.2 µM (active) | – |
| CC(Sc1nnc2c(n1)C1CCC2(C)C1(C)C)C(=O)Nc1ccccc1 (stereo not drawn) | – | 1.59% (inactive) |
| CCOC(=O)c1cc(C)nc(S(C)(=O)=O)c1C#N | – | -3.21% (inactive) |
| O=C(Nc1cccc2cccnc12)c1ccc2sc([C@H]3C[C@H](O)[C@@H](CO)O3)nc2c1 | – | 3.77% (inactive) |
| CCCc1nc2sc3c(c2c(=O)n1NC(=O)CCCl)CCCC3 | – | -16.7% (inactive) |
| O=C(O)/C=C/C(=O)NNc1ccc([N+](=O)[O-])cc1 | 6.7 µM (active) | – |
| COc1ccc(OC)c(C(O)c2ncc(-c3cccc(C(F)(F)F)c3)[nH]2)c1 (stereo not drawn) | – | 6.6% (inactive) |
| C=CCOc1c(Br)cc(/C=N\n2nnnc2N)cc1OC | – | -13.9% (inactive) |
| Cc1sc(NC(=O)C2=COCCO2)c(C#N)c1C | 11.9 µM (active) | – |
| CC1CCN(C(=O)c2ccc3c(c2)NC(=O)CN3)CC1 | – | 62.7% (inactive) |
| O=C(Nc1cccc2ccccc12)c1[nH]c(-c2ccccc2)c2c1C(=O)N(C1CC1)C2=O | – | -21.7% (inactive) |
| Cc1cc(C)c2c(=O)n3c(nc2c1)C(CC(C)C)NC(=O)c1cc2ccccc2cc1-3 (stereo not drawn) | – | 1.09% (inactive) |
| Cc1ccc(-n2c(SCC(=O)Nc3ccc4c(c3)OCO4)nnc2-c2ccccn2)cc1 | – | -3.49% (inactive) |
| Cc1cc(=O)[nH]c2nnnn12 | 23.8 µM (active) | – |
| O=C1Nc2cc(C(=O)N3CCN(c4ccc(F)cc4)CC3)ccc2NC1CSCc1cccc(F)c1 (stereo not drawn) | 29.9 µM (active) | – |
| C[C@@H]1CN([C@H](C)CO)S(=O)(=O)c2ccc(C#C[C@@H](C)O)cc2O[C@@H]1CN(C)Cc1ccc(-c2ccccc2)cc1 | – | -3.99% (inactive) |

| SMILES | Potency | max response, negative = inhibition |
| --- | --- | --- |
| CN(C)CCN1CCN(c2cc(-c3cccc(Cl)c3)nc3ccnn23)CC1 | – | -12.4% (inactive) |
| O=C(c1ccc(Oc2ccc(Cl)cc2)c([N+](=O)[O-])c1)N1CCCC1 | – | -8.04% (inactive) |
| COc1ccc(Cl)cc1NC(=O)CCS(=O)(=O)c1ccc(Br)cc1 | 15 µM (active) | – |
| O=C(c1ccc(C(F)(F)F)cc1)C1CCCN(C(=O)c2csnn2)C1 (stereo not drawn) | – | 2.18% (inactive) |
| Cc1[nH]c2ccccc2c1C(=O)C(=O)NCc1nnnn1-c1cccc(F)c1 | – | -8.15% (inactive) |
| O=C(Nc1ccc(S(=O)(=O)Nc2ncccn2)cc1)C12CC3CC(CC(C3)C1)C2 | – | -7.71% (inactive) |
| COc1ccc(C(=O)NNC(=O)c2cc(C)[nH]n2)cc1 | – | -5.72% (inactive) |
| CC(=O)Nc1ccc(CN2CCN(Cc3ccc(F)c(F)c3)C(CCO)C2)cc1 (stereo not drawn) | 18.9 µM (active) | – |
| CCOc1ccc(NC(=O)c2cc(C)nc3ccccc23)cc1 | – | -0.67% (inactive) |
| COCCCNC(=O)c1ccc(-c2c(C)noc2C)c2ccoc12 | – | -2.73% (inactive) |
| Nc1cc(N)nc(SCC(=O)Nc2cccc(S(=O)(=O)N3CCCCC3)c2)n1 | – | -3.4% (inactive) |
| COc1ccccc1N1CCN(c2nc(C)cc(=O)[nH]2)CC1 | – | -12.7% (inactive) |
| Cc1ccc2cccc([N+](=O)[O-])c2n1 | – | 2.99% (inactive) |
| O=C(CCNS(=O)(=O)c1ccccc1C(F)(F)F)NCc1ccc2c(c1)OCO2 | – | -4% (inactive) |
| O=[N+]([O-])c1ccc(CN2CC(N3CCC(c4ccccc4)CC3)CS2(=O)=O)cc1 (stereo not drawn) | – | -13.3% (inactive) |
| CC(C)C[C@@H]1Cc2[nH][nH]c(=O)c2[C@H](CCc2ccccc2)O1 | – | -16.3% (inactive) |
| O=C(COc1ccc(Cl)cc1)N1CCN(c2cccc(C(F)(F)F)c2)CC1 | 18.9 µM (active) | – |
| CCOC(=O)c1c(NC(=O)CN2C(=O)NC3(CCC(C)CC3)C2=O)sc(C)c1CC (stereo not drawn) | – | -5.1% (inactive) |
| O=C(NCCN1CCN(C(=O)c2cccc([N+](=O)[O-])c2)CC1)C(=O)NCc1ccc(Cl)cc1 | – | 2.99% (inactive) |
| O=C(CN1C(=O)NC2(CCc3ccccc32)C1=O)NC1CCCCC1 (stereo not drawn) | – | 2.51% (inactive) |
| N#Cc1ccccc1-n1c(N)c(C(=O)N2CCCC2)sc1=S | 4.23 µM (active) | – |
| Cc1cn([C@H]2C[C@H](O)[C@@H](/C=C/C(=O)NCCCc3ccccc3)O2)c(=O)[nH]c1=O | – | -13.1% (inactive) |

| SMILES | Potency | max response, negative = inhibition |
| --- | --- | --- |
| Cc1noc(C)c1S(=O)(=O)N(C)C[C@H]1OCCCC[C@@H](C)Oc2ccc(NC(=O)CCCN(C)C)cc2C(=O)N([C@H](C)CO)C[C@@H]1C | – | -12.6% (inactive) |
| O=C1NC[C@H](CCCCN2C[C@H](Cc3ccc(O)cc3)N(CC3CCCCC3)C(=O)C2=O)N(CCc2ccccc2)C1=O | – | -5.25% (inactive) |
| O=C1NC[C@H](CCCCN2C[C@H](Cc3ccccc3)N(Cc3ccccc3)C(=O)C2=O)N(CCc2ccc(O)cc2)C1=O | – | 3.35% (inactive) |
| O=C(COC(=O)/C=C/c1cn(-c2ccccc2)nc1-c1cccnc1)Nc1ccc(Cl)cc1Cl | – | 13.1% (inactive) |
| CCCCc1ccc(S(=O)(=O)NC(=O)C2(C)CCN2C(=O)c2ccccc2)cc1 (stereo not drawn) | – | -13.3% (inactive) |
| CCn1c(SCC(=O)NC2=NCCS2)nnc1C(C)NC(=O)c1ccccc1F (stereo not drawn) | – | -16.2% (inactive) |
| COc1cc(C=NC2CCCCC2)ccc1O | – | 4.49% (inactive) |
| CCOC(=O)CSc1nc(C)c(Oc2ccc(Cl)cc2Cl)c(=O)[nH]1 | – | -19.2% (inactive) |
| COC(=O)C[C@H]1C=C[C@H](NC(=O)c2ccc(F)cc2)[C@@H](CO)O1 | – | -25.2% (inactive) |
| C[C@H](CO)N1C[C@H](C)[C@@H](CN(C)S(=O)(=O)c2ccc(F)cc2)OCc2cnnn2CCCC1=O | – | -19.3% (inactive) |
| CC(=O)NCCC(=O)Nc1cc(S(=O)(=O)N2CCOCC2)ccc1N1CCOCC1 | – | -0.805% (inactive) |
| CC1Cc2[nH][nH]c(=O)c2C(C2CCCC2)O1 (stereo not drawn) | – | -5.58% (inactive) |
| Cc1nc2ccccc2nc1CC(O)(c1ccccc1)c1ccccc1 | – | -15.9% (inactive) |
| COc1cncc(-c2cnc3sc(NCCc4ccccn4)nn23)c1 | – | -12.3% (inactive) |
| COc1ccc(C(C)(O)c2nc(-c3cc(F)cc(F)c3)cs2)cc1 (stereo not drawn) | – | 4.82% (inactive) |
| CCCc1[nH]nc2c1C(c1ccc(Br)s1)C(C#N)=C(N)O2 (stereo not drawn) | 23.8 µM (active) | – |
| COCCn1c(SCC(=O)Nc2ccc(F)cc2F)nc2c(c1=O)SCC2 | – | 10.8% (inactive) |
| CCOC(=O)c1cc2n(c1N)-c1ccccc1C2=O | 2.67 µM (active) | – |
| COc1cc(C=O)ccc1Oc1nnnn1-c1ccccc1 | – | -3.25% (inactive) |
| Cc1cccc(C(=O)NC2CCN(CC(=O)Nc3cccc(Cl)c3)CC2)c1 | – | -8.54% (inactive) |
| COCC1CCCCN1C(=O)c1cc(COc2ccc(C)c(C)c2)on1 (stereo not drawn) | – | 3.28% (inactive) |
| CSc1ncnc2c1ncn2CCCNCc1cccs1 | – | -6.17% (inactive) |

| SMILES | Potency | max response, negative = inhibition |
| --- | --- | --- |
| CCCN(CCC)C(=O)C1c2ccccc2Oc2ccccc21 | – | -4.59% (inactive) |
| CCOC(=O)Cc1c(C)nc2c(C#N)c(C)nn2c1C | 18.9 µM (active) | – |
| Nc1cccc(OCCCCCOc2cccc(N)c2)c1 | – | 1.62% (inactive) |
| OC(c1ccc(Cl)cc1)c1ncc(-c2ccc(Cl)cc2)[nH]1 (stereo not drawn) | – | 5.29% (inactive) |
| CC(=O)N1c2ccccc2N(Cc2ccc([N+](=O)[O-])cc2)C(=O)C1(C)C | 29.9 µM (active) | – |
| CCOC(=O)N1CCN(C(=O)C(=O)Nc2sc3c(c2C#N)CC(C)(C)OC3)CC1 | – | -23.2% (inactive) |
| Cc1ccc(-c2nc3c(C)cc(Br)cn3c2Cc2ccccc2)cc1 | – | -13.2% (inactive) |
| Cc1nn2c(c1-c1ccccc1)N=C(c1ccco1)CC2c1ccccc1 (stereo not drawn) | 42.3 µM (active) | 2.38% (inactive) |
| COC(=O)c1cccc(N2C(=O)C3C4C=CC(CC4)C3C2=O)c1 (stereo not drawn) | – | -4.67% (inactive) |
| Clc1ccccc1Nc1nc(NCc2cccs2)nc2ccsc12 | – | 0.746% (inactive) |
| COc1cc(C(O)c2nc(-c3cccc(C(=O)O)c3)cs2)ccc1F (stereo not drawn) | – | 2.95% (inactive) |
| O=C(c1ccc(F)cc1)n1c(=S)nc2ccccn21 | 26.7 µM (active) | – |
| O=C(CC(CC(=O)c1ccccc1)c1ccco1)c1ccccc1 | – | 13.6% (inactive) |
| Cc1ccc(S(=O)(=O)N2CCC(=O)N([C@H](COCc3ccccc3)C(C)C)CC2)cc1 | – | -7.98% (inactive) |
| COc1ccc2[nH]cc(CCN3C(=O)c4ccc(C(=O)O)cc4C3=O)c2c1 | – | -13.3% (inactive) |
| CCn1c(=S)[nH]c2sc3c(c2c1=O)CCCCC3 | 23.8 µM (active) | – |
| CC(C)c1ccc(OCC(O)Cn2cnc3ccccc32)cc1 (stereo not drawn) | – | -4.3% (inactive) |
| OC[C@@H]1CN(Cc2ccc(F)cc2)C[C@H](n2cnc3c(NC4CCCC4)ncnc32)O1 | – | -5.68% (inactive) |
| Cc1ccc(N2CCN(C(=O)c3cccs3)CC2)c(C)c1 | – | -4.91% (inactive) |
| COc1ccc(OC)c(Nc2nc(-c3ccc(O)c(O)c3)cs2)c1 | 29.9 µM (active) | – |
| Cc1noc(NS(=O)(=O)c2ccc(NC(=O)c3oc4ccc(F)cc4c3C)cc2)c1C | – | -10.8% (inactive) |

Source: PubChem BioAssay AID720504 (National Center for Advancing Translational Sciences (NCATS), 2013)
